Assay outcomes as filed in PubChem BioAssay.
LmPK inhibitor: blocks Leishmania mexicana pyruvate kinase activity. AID 1721. Potency, µM (highest dose often 57.5 µM), for the others: at the top dose activity change, negative = inhibition, actives largely listed as inhibitors. purified LmPK, Kinase-Glo ATP luminescence, 1 h. 290,000 tested, 0.37% active. Q27686; further: potency means the concentration at half of the fitted maximal effect; on the % scale 0 is the no-effect control and ±100 the full control effect
Target sequence (Q27686 whole entry, looked up): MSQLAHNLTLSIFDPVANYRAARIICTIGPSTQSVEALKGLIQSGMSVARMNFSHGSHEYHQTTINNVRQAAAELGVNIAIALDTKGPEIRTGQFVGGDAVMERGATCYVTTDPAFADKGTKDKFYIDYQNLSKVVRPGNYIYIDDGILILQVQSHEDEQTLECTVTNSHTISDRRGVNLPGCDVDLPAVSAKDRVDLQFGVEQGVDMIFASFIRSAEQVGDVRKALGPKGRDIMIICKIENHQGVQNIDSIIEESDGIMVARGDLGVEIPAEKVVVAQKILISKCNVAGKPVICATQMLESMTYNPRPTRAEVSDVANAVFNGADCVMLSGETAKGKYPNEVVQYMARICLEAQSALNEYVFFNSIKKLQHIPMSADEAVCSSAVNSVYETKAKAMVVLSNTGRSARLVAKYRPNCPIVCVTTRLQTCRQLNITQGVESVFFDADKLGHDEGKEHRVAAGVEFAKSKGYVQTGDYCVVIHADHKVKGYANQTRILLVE
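In 50 mM imidazole pH 7.2 with 7 mM MgCl2, LmPK (0.1 nM) turned over PEP (0.5 mM) and ADP (0.1 mM) for 1 h at room temperature. Luciferase read-out of ATP.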
CHX counter: counter-screen for Shiga toxin inhibitors: cycloheximide protein synthesis inhibition; cell reporter, cycloheximide protein synthesis inhibition counterscreen; 300,000 tested, 12% active; max response, %; in the data active means max response mostly above about 13%, no sharp cut-off; inactive means mostly below about 14%; further: read at 38.3 µM for the half of the compounds with a filed dose; 0% is about no effect
Pf growth 48h: P. falciparum growth inhibition at 48 hours (one generation). P. falciparum luciferase growth in erythrocytes, 48 h. Potency, µM (highest dose often 28.7 µM), for inactives: top-dose activity change, negative = inhibition, usual class: inhibitors. 310,000 tested, 5.9% active. AID 504832; further: potency means the concentration at half of the fitted maximal effect; on the % scale 0 is the no-effect control and ±100 the full control effect
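Growth was read as firefly luciferase luminescence after a 48 h, 37 C, 5% CO2 exposure of compounds to reporter-bearing P. falciparum cultures (0.1% parasitemia, 2% hematocrit final) in Albumax-supplemented RPMI 1640.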
Shiga inhibitor: inhibitors of Shiga toxin in Vero cells. AID 2315. inhibition, % at 38.7 µM. Vero cells, Shiga toxin protein synthesis inhibition reporter. 290,000 tested, 9.2% active; in the data active means inhibition mostly above about 28%, no sharp cut-off; inactive means mostly below about 43%; further: 0% is about no effect
Pf growth 96h: inhibits malaria parasite growth, 96 h. Potency, µM (doses to about 28.7 µM), for inactives: at the highest dose activity change, negative = inhibition, hits mostly inhibitors. P. falciparum luciferase reporter growth, 96 h. AID 504834. 320,000 tested, 6.9% active; further: potency means the concentration at half of the fitted maximal effect; on the % scale 0 is the no-effect control and ±100 the full control effect
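96 h incubation, 37 C, 5% CO2, of luciferase-reporter P. falciparum-infected RBCs (2% hematocrit, 0.05% parasitemia final) with test compounds; endpoint luminescence.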
* = called active by the depositor; i = inactive; ? = inconclusive; / = no result shown; [ ] = remark or other dose. In the library only some 22% were active in any assay of this set; here they are far more common. Unless noted, the call rests on the fitted dose curve; in most records, active means well fitted inhibition curve with a large enough effect; inconclusive means small, poorly fitted or top-dose-only effect, or another doubt; inactive means no such curve, though single readings can be large or run the other way.

SMILES	LmPK inhibitor	CHX counter	Pf growth 48h	Shiga inhibitor	Pf growth 96h
Nc1nc2ccc(Cc3ccncc3)cc2s1	-4.4%	20.4*	54.7%	77.5*	93.5%
Cc1ccc(NC(=O)Cn2c(O)c(N=NC(=O)c3ccncc3)c3ccccc32)cc1	-3.7%	-3.1	29.1%	8.2	5.2%
CC(C)(CO)CNC(=O)CCc1nnc(-c2ccc(-c3ccccc3)cc2)o1	-4.8%	24.9*	0.0%	60.1*	?
Fc1ccc(OCc2nc(-c3ccc(Br)o3)no2)c(F)c1	-6.1%	17.6*	/	62.4*	?
CCN1CCc2c(OCC(=O)Nc3ccc4c(c3)OCCO4)cccc2C1=O	3.0%	-6.6	-40.5%[1.15 µM]	-3.4	6.57µM*
Nn1c(SCC(=O)Nc2ccc(F)cc2F)nnc1C1CCCCC1	-15.9%	41.9*	36.8%	55.3*	0.5%
O=[N+]([O-])c1cc(-c2cnc3ccccc3n2)ccc1Oc1ccc(F)cc1	1.1%	53.1*	14.2%	80.6*	67.3%
CCOc1ccc(/C=C/c2nc(C#N)c(NCCCN(C)C)o2)cc1	1.3%	1.8	?	-5.8	58.0%
Cn1c2ccccc2c(=O)c2ccc(C#CC3(O)CCCCC3)cc21	0.9%	34.9*	-37.2%	41.2*	-61.3%
C[C@@]12C(=O)N(c3cccc(F)c3)C(=O)N1[C@H](c1ccc(Cl)cc1)[C@@H]1C(=O)N(C3CCCCC3)C(=O)[C@@H]12	/	/	11.7µM*	/	-6.8%
O=C(/C=C/c1ccccc1)NCCc1ccccc1	6.6%	45.7*	-27.5%	91.9*	23.7%
CCn1c(=O)n(CC)c2cc(N3CCCC3)c(NC(=O)c3ccc(OC)c(Br)c3)cc21	4.4%	-4.8	13.1µM*	2.5	-22.0%
Cc1cccc(NC(=O)Cn2c(O)c(N=NC(N)=S)c3ccccc32)c1	2.4%	1.6	-9.8%	3.5	14.7µM*
CCCC/C=C/[C@H](C)[C@@](C)(COC(=O)c1ccc(Br)cc1)Cc1ccccc1	/	15.8	/	4.1	/
O=C(NC1CCCCC1)C(c1ccco1)N(C(=O)c1csnn1)c1cccc(Cl)c1 (stereo not given)	0.2%	-6.1	?	7.5	-19.6%
Cc1ccc(/C=N/n2c(-c3ccco3)n[nH]c2=S)cc1	-2.2%	-1.8	51.5%	-6.6	125.8%
CCOC(=O)C(=Nc1ccc(Cl)cc1)NO	-0.9%	-2.9	7.2%	1.9	-15.4%
COC(=O)C1=C(C(=O)OC)[C@@H]2N(Cc3ccccc3)c3ccccc3[C@@]23C[C@@H](C(=O)OC)N(C(=O)COCc2ccccc2)C3=N1	-4.7%[11.5 µM]	-3.7	19.2%	-6.1	52.6%
Cc1cc(/C=C2\C(=O)NC(=O)N(Cc3ccco3)C2=O)c(C)n1-c1ccc(O)cc1	6.7%	17.4*	0.0%	14.8	29.3%
O=C(CSc1nc(O)cc(=O)n1-c1ccccc1)Nc1ccc(Br)cn1	-0.1%	3.2	-2.7%	2.3	34.7%
CCOC(=O)C(=O)c1c(C)cc2ccccn12	-1.0%	23.1*	63.9%	47.2*	-30.4%[5.75 µM]
CC(C)C(C)NC(=O)CN1C(=O)NC(c2ccccc2)(c2ccccc2)C1=O (stereo not given)	-2.3%	0.6	-8.9%	4.0	-4.2%
CCc1noc(C)c1C(=O)N(C)CC(=O)Nc1ccc(F)c(F)c1F	/	/	-0.7%	/	10.4%
COc1ccc(CCNCc2cc(C)n(-c3ccc(OC)cc3)c2C)cc1	-0.6%	-0.8	?	20.2	?
COc1cccc(C(=O)O/N=C(\C)c2cnccn2)c1	?	18.8*	16.1%	10.4	?
SMILES	LmPK inhibitor	CHX counter	Pf growth 48h	Shiga inhibitor	Pf growth 96h
O=C(CSc1nnc(SCc2cccc3ccccc23)s1)Nc1ccc(C(=O)O)cc1	0.9%	-6.7	64.0%	-9.8	103.2%
COc1cccc(Cl)c1NC(=O)N1CCc2c([nH]c3ccccc23)C1C(F)(F)F (stereo not given)	-1.0%	-1.1	?	-7.2	?
CCN=c1scc(-c2ccco2)n1/N=C/c1ccc(O)cc1	3.0%	38.5*	/	68.9*	?
COc1ccc(OCc2cc(C(=O)O)c(C)o2)cc1	1.0%	33.0*	122.7%	26.4	96.5%
Cc1cccc(C)c1NC(=O)Cn1c(CN2CCCCC2)nc2ccccc2c1=O	-0.8%	-2.3	14.7µM*	0.7	131.0%
O=C(NCc1ccccn1)c1ccc(Cl)s1	-3.5%	23.5*	/	26.3	9.9%
COc1ccc(NC(=S)N/C(=N/S(=O)(=O)c2ccc(C)cc2)c2ccccc2)cc1	-6.3%	34.1*	153.5%	60.8*	42.5%
CCCn1cnc2cc(NC(=O)c3cccs3)ccc21	-17.0%	29.0*	289.9%	50.9	30.1%
CCOC(=O)C1CCN(c2cc3c(cc2NC(=O)c2cc(OC)ccc2Br)n(C)c(=O)n3C)CC1	4.5%	-4.4	?	-11.9	?
CC(C)CCNC(=O)C(c1ccc(O)cc1)N(C(=O)C1COc2ccccc2O1)c1cccc(O)c1 (stereo not given)	-1.0%	1.0	11.7µM*	-7.1	?
CCOC(=O)N/N=C/c1c(F)c(F)c(F)c(F)c1F	0.2%	-1.0	-14.8%	12.2	?
CCc1cccc(NC(=O)CCNC(=O)Cn2ccc3ccccc3c2=O)c1	2.1%	-4.0	-1.9%	-5.7	?
COc1ccc(CN2CSC(=S)N(Cc3ccc(OC)cc3)C2)cc1	6.4%	-2.0	11.7µM*	-4.1	?
C=CCn1c(=NC(=O)c2ccccc2[N+](=O)[O-])sc2cc(S(C)(=O)=O)ccc21	0.7%	-1.1	?	10.4	9.28µM*
Cc1csc(NC(=O)CSc2nnc(-c3cc(C)on3)o2)n1	-2.2%	15.1*	30.6%	39.9	17.9%
COc1ccc2nc(NC(=O)CSc3n[nH]c(N)n3)sc2c1	/	/	58.8%	/	68.0%
CCOc1ccc(C(=O)Nc2ccc3nc(N4CCN(CC)CC4)cc(C)c3c2)cc1	5.1%	-8.1	2.33µM*	-17.5	18.2%
O=C(Nc1nonc1NC(=O)c1cccs1)c1cccs1	0.7%	5.1	6.4%	20.3	-14.6%
